{"source": "paper PMC7862700", "about": "“An all-to-all approach to the identification of sequence-specific readers for epigenetic DNA modifications on cytosine”", "experiment_in_all_cases": "DAPPL (digital affinity profiling via proximity ligation, sequencing); 10 mM Tris-HCl pH 7.5, 50 mM NaCl, 1 mM DTT, 4% glycerol, room temperature, 30 min; GST-TFs on glutathione beads, 16-mer random dsDNA library, 0.1% formaldehyde crosslink after washing; high values mean tight binding", "key": {"HSF1": {"target": "HSF1 (Homo sapiens, UniProt Q00613 1-529)", "sequence (Q00613 whole entry, the tested form may be a part)": "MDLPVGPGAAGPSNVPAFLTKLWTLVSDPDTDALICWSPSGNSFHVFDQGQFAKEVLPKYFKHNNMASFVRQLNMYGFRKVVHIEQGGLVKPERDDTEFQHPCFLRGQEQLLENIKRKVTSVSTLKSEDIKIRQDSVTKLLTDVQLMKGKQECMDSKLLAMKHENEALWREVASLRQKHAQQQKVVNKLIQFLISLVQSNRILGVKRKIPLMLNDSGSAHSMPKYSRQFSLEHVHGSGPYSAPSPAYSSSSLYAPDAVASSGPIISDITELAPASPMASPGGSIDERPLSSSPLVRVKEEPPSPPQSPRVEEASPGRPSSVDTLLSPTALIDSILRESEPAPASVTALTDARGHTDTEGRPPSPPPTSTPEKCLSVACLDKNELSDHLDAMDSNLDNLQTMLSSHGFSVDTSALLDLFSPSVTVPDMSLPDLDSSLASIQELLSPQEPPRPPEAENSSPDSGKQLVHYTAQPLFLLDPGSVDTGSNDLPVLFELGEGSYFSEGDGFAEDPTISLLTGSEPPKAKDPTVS", "conditions": "protein: recombinant; tags: N-terminal GST; chain copies: 3; dsDNA, one strand shown", "procedure,_shortened": "(§1)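 GST fusions of human transcription factors were expressed in yeast and captured with glutathione beads. Once given DNA barcodes and pooled alongside a tag-only sample, they were incubated for 30 min at room temperature with 200 nmole of a random double-stranded 16-mer DNA library in Tris/NaCl/DTT/glycerol buffer, then washed, crosslinked (0.1% formaldehyde), proximity-ligated, PCR-amplified and sequenced on an Illumina NextSeq500. The binding signal of each hexamer is its read frequency for a factor divided by its frequency for the tag-only sample.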"}, "ELK4": {"target": "T1, ELK4 (Homo sapiens, UniProt P28324-2 1-405)", "T1 sequence": "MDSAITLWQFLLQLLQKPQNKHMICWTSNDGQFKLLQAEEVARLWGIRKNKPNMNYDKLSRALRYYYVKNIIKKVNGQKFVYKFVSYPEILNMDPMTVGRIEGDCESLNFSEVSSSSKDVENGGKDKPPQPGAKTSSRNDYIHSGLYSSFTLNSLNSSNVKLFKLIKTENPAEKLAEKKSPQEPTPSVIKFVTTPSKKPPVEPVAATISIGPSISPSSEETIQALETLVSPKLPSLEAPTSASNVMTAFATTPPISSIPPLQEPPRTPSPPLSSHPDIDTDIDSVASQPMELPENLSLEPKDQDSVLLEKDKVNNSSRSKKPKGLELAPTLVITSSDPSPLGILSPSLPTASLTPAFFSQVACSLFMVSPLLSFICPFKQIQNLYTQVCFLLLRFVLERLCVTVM", "conditions": "protein: recombinant; tags: N-terminal GST; dsDNA, one strand shown", "procedure,_shortened": "as §1"}, "ETV2": {"target": "T2, ETV2 (Homo sapiens, UniProt O00321 1-342)", "T2 sequence": "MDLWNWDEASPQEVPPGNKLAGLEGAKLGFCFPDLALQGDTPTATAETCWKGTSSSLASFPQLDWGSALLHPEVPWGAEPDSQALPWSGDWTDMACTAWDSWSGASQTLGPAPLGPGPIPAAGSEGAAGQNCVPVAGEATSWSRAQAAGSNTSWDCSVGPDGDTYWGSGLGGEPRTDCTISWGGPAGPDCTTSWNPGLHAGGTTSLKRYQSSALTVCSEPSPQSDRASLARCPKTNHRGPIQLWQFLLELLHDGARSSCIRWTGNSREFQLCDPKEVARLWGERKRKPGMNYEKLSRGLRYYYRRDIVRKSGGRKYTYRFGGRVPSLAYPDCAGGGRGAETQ", "conditions": "protein: recombinant; tags: N-terminal GST; dsDNA, one strand shown", "procedure,_shortened": "as §1"}, "ERF": {"target": "T3, ERF (Homo sapiens, UniProt P50548 1-548)", "T3 sequence": "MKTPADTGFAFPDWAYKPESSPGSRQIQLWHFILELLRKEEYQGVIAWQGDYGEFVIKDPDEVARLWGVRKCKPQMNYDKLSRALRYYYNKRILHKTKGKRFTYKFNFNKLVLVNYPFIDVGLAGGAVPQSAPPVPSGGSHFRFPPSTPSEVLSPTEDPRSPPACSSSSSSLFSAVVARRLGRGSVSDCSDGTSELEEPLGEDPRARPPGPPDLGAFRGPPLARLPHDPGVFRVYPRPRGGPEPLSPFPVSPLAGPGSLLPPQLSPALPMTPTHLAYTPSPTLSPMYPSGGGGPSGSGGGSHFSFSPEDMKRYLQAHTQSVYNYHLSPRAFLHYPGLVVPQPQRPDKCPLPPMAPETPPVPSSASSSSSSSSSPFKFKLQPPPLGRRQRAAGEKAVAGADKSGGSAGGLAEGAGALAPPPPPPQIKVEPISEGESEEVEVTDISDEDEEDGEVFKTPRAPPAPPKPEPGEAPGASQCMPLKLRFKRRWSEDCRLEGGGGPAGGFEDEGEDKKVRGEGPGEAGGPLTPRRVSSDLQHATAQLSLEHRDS", "conditions": "protein: recombinant; tags: N-terminal GST; dsDNA, one strand shown", "procedure,_shortened": "as §1"}, "SPDEF": {"target": "T4, SPDEF (Homo sapiens, UniProt O95238 1-335)", "T4 sequence": "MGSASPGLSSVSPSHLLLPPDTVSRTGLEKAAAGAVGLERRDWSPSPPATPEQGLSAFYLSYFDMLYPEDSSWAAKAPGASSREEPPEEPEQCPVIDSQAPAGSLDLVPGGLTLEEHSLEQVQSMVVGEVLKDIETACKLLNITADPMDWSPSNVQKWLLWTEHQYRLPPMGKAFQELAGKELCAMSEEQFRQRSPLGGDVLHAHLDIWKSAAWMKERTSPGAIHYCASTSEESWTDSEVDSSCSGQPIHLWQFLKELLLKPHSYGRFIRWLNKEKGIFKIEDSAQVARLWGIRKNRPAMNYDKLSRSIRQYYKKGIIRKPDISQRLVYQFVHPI", "conditions": "protein: recombinant; tags: N-terminal GST; dsDNA, one strand shown", "procedure,_shortened": "as §1"}}, "data": [{"sequence": "GAATAG", "values": [{"measurement": "binding signal", "setting": "HSF1", "value": "1.11 fold enrichment (6-mer frequency, TF over GST control)"}, {"measurement": "binding signal", "setting": "ELK4", "value": "1.02 fold enrichment (6-mer frequency, TF over GST control)"}, {"measurement": "binding signal", "setting": "ETV2", "value": "1.03 fold enrichment (6-mer frequency, TF over GST control)"}, {"measurement": "binding signal", "setting": "ERF", "value": "1.08 fold enrichment (6-mer frequency, TF over GST control)"}, {"measurement": "binding signal", "setting": "SPDEF", "value": "1.02 fold enrichment (6-mer frequency, TF over GST control)"}]}]}
